proKLK7 act = proKLK7 zymogen activators, primary screen, biochemical, fluorescence intensity; 0.9% of 370,000 active; Kallikrein-7 (Homo sapiens), P49862; purified proKLK7, EDANS-DABCYL substrate fluorescence; 100% is mature enzyme control, 0% vehicle; activation, % at 7 µM; AID 652039, 2013;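 active means activation above the mean of all tested compounds plus 3 SD, computed per campaign excluding outliers beyond control limits, cut at about 13% in these data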
AHR act = AHR activators, primary screen, cell-based, luminescence, luciferase reporter, human; Aryl hydrocarbon receptor (Homo sapiens), P35869; AHR-responsive luciferase reporter cells; activation, % at 5 µM; 2.5% of 320,000 active; AID 2796, 2010; in the data active means activation above about 47%;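 further: 0% = vehicle wells and 100% = reference agonist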
ADAM17 inh = ADAM17 inhibitors, primary screen, biochemical, QFRET | 0.83% of 370,000 active | inhibition, % at 6.95 µM | Disintegrin and metalloproteinase domain-containing protein 17 (Homo sapiens), P78536 | recombinant ADAM17, EDANS/DABCYL FRET peptide cleavage;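 active means inhibition above the mean of compounds lying between control limits plus 3 SD, set per campaign, cut at about 8.5% in these data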;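 further: 0% = DMSO-only wells as the low control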
Target sequence (P78536 215-824 limits assumed): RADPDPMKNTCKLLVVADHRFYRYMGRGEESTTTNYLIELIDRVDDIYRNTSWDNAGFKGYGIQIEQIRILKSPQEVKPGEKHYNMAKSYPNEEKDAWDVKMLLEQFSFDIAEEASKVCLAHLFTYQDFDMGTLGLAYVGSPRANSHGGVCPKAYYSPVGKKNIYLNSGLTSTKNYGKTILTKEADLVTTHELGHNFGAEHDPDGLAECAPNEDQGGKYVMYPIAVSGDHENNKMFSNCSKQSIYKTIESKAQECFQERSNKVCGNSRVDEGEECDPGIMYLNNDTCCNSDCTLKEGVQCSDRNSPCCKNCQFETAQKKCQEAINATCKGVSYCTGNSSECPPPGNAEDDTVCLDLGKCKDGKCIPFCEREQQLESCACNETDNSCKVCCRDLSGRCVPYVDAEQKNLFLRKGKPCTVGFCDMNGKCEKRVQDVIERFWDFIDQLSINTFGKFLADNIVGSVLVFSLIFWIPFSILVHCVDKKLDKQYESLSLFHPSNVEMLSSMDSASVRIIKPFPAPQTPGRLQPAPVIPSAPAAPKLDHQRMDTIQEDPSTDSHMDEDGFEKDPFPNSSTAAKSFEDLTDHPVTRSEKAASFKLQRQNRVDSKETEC
NR3A LBD binder = binders of NR3A ligand-binding domain, primary screen, biophysical, differential scanning fluorimetry, uHTS. Glutamate receptor ionotropic, NMDA 3A (GRIN3A) ligand-binding domain. NR3A LBD differential scanning fluorimetry, Tm shift; 0% = protein alone, 100% = glycine-bound protein. Tm shift relative to glycine control, % at 25 µM. 2.5% of 340,000 active. AID 1259313, 2017;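 active means melting temperature shift of at least 10% of the positive control shift, at one fixed dose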
ADAM10 inh = human ADAM10 inhibitors, primary screen, biochemical, QFRET, HTS | Disintegrin and metalloproteinase domain-containing protein 10 (Homo sapiens), O14672 | recombinant ADAM10, EDANS/DABCYL FRET peptide cleavage, 3 h | inhibition, % at 7 µM | 0.62% of 370,000 active | AID 720582, 2013;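 active means inhibition above a per-campaign cutoff equal to the mean of compounds falling between control-based bounds plus 3 SD, cut at about 20% in these data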;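 further: 0% = DMSO wells while the 100% control is not disclosed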
rCAG RNA binder = binders of r(CAG) RNA repeats, primary screen, biochemical, fluorescence; r(CAG) RNA repeat, TO-PRO-1 dye displacement fluorescence; inhibition, % at 3 µM; 1.3% of 370,000 active;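 active means inhibition above the plate cutoff, the mean of all test compounds on that plate plus 3 SD, cut at about 35% in these data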;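 further: 0% = DMSO alone and 100% = 100 µM mitoxantrone as full dye displacement; higher means more dye released from RNA so lower well fluorescence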
* hit, by the source's call. Rows were chosen to be rich in hits. Some 7% of all compounds tested hit in one or more screens of this group.

What do the screens show for `COc1ccc(CS(=O)(=O)CC(C)(O)c2ccccc2Cl)cc1` (configuration not stated)?
proKLK7 act: 0; AHR act: 2; ADAM17 inh: -3; NR3A LBD binder: 16*; ADAM10 inh: -4; rCAG RNA binder: -5

Results for Cc1cc(/C=C2/NC(=S)NC2=O)c(C)n1-c1cccnc1 ?
proKLK7 act: 1; AHR act: 38; ADAM17 inh: -2; NR3A LBD binder: 0; ADAM10 inh: -15; rCAG RNA binder: 7

What do the screens show for `O=C(N/N=C/c1sc2ccccc2c1O)c1ccccc1`?
AHR act: 73*; NR3A LBD binder: -6

What do the screens show for `CCn1c(/C=C/c2ccccc2)nc2ccccc21`?
proKLK7 act: 12; AHR act: 15; ADAM17 inh: -281; NR3A LBD binder: -1; ADAM10 inh: inactive; rCAG RNA binder: 1

What do the screens show for `C[C@@]12C(=O)N(CC3CCCO3)CC(=O)N1[C@H]1c3cc(Cl)ccc3OC[C@@H]1[C@@H]2c1ccccc1` (some centres not stated)?
proKLK7 act: 0; AHR act: -3; ADAM17 inh: 3; NR3A LBD binder: 0; ADAM10 inh: 11; rCAG RNA binder: -3

What do the screens show for `COc1ccc(Cn2cc(CN3CC(N4CCN(Cc5ccccc5F)CC4)CS3(=O)=O)nn2)cc1` (configuration not stated)?
proKLK7 act: -1; ADAM17 inh: 3; ADAM10 inh: 2; rCAG RNA binder: 0

What do the screens show for `COc1ccc(-c2cc(C(=O)N3CCCC(C(F)(F)F)C3)c3ccccc3n2)cc1OC` (configuration not stated)?
proKLK7 act: -6; AHR act: 42; ADAM17 inh: -19; NR3A LBD binder: 18*; ADAM10 inh: -69; rCAG RNA binder: -3

What do the screens show for `Cc1c(NC(=O)C2CCCN(S(=O)(=O)c3cccc4ccccc34)C2)c(=O)n(-c2ccccc2)n1C` (configuration not stated)?
proKLK7 act: 0; ADAM17 inh: 1; ADAM10 inh: 1; rCAG RNA binder: 4

Results for C=CCn1c(O)c(N=NC(=O)CNC(=O)c2cccs2)c2ccccc21 ?
proKLK7 act: 0; AHR act: 61*; ADAM17 inh: 1; NR3A LBD binder: 1; ADAM10 inh: -5; rCAG RNA binder: -1

What do the screens show for `Cc1ccc(NC(=O)Cc2ccccc2Cl)cc1S(=O)(=O)N(C)C`?
proKLK7 act: -1; AHR act: 0; ADAM17 inh: 2; NR3A LBD binder: -2; ADAM10 inh: 3; rCAG RNA binder: 7

How did CN(C)/C=N/c1nc2ccc3c(c2s1)CCCC3 do in these assays?
proKLK7 act: 0; AHR act: 63*; ADAM17 inh: -24; NR3A LBD binder: -1; ADAM10 inh: -76; rCAG RNA binder: 1

Results for Cc1cc(C(=O)N/N=C/c2c(C)[nH]n(-c3ccccc3)c2=O)n[nH]1 ?
proKLK7 act: 0; AHR act: 16; ADAM17 inh: -4; NR3A LBD binder: -2; ADAM10 inh: -2; rCAG RNA binder: 4

Results for COC(=O)[C@]12C[C@H](CC(=O)N3CCOCC3)C(=O)N(Cc3cccc4ccccc34)C1=C[C@H](COCc1ccccc1)O[C@@H]2C ?
proKLK7 act: 1; ADAM17 inh: -1; ADAM10 inh: 6; rCAG RNA binder: 7

Results for Clc1ccc(CSc2cc3c(nn2)-c2ccccc2CC3)cc1 ?
proKLK7 act: 0; AHR act: 47*; ADAM17 inh: 2; NR3A LBD binder: -8; ADAM10 inh: 10; rCAG RNA binder: 6

Results for O=C1CCC2(CCCC2)c2ccccc21 ?
proKLK7 act: 0; ADAM17 inh: -3; ADAM10 inh: 0; rCAG RNA binder: -1

What do the screens show for `CCCCN(C)C(=O)CSc1nnc(-c2cc(OC)c(OC)c(OC)c2)o1`?
proKLK7 act: 0; ADAM17 inh: 4; ADAM10 inh: 0; rCAG RNA binder: 3

How did Cc1cc(N2CCN(CC(C)(C)O)C[C@H]2C)ccc1N1CCN(CC(C)(C)O)[C@H](C)C1 do in these assays?
proKLK7 act: 1; ADAM17 inh: -3; ADAM10 inh: -12; rCAG RNA binder: -1

What do the screens show for `Cc1cccc2c1-c1sc(C(=O)N3CCc4ccccc4C3)cc1CO2`?
proKLK7 act: -70; AHR act: 0; ADAM17 inh: -222; NR3A LBD binder: -1; ADAM10 inh: inactive; rCAG RNA binder: 7

What do the screens show for `Cc1ccc(/C=C2/C(=O)ON=C2c2ccccc2)o1`?
proKLK7 act: 0; AHR act: 0; ADAM17 inh: -3; NR3A LBD binder: 5; ADAM10 inh: -8; rCAG RNA binder: 39*

How did Cc1cc2ncn(/N=C/c3ccc([N+](=O)[O-])o3)c2cc1C do in these assays?
proKLK7 act: 0; AHR act: 35; ADAM17 inh: -1; NR3A LBD binder: 10*; ADAM10 inh: 3; rCAG RNA binder: 4

Results for Cc1[nH]n(-c2ccccc2)c(=O)c1/C=N/NC(=O)c1ccc(O)cc1O ?
AHR act: 10; NR3A LBD binder: 10*

Results for S=C(Nc1ccccn1)Nc1ccccc1Cl ?
proKLK7 act: 0; AHR act: 68*; ADAM17 inh: -5; NR3A LBD binder: -2; ADAM10 inh: -4; rCAG RNA binder: -2

What do the screens show for `CCCC(=O)Nc1nc(-c2ccccc2)ns1`?
proKLK7 act: 0; AHR act: 70*; ADAM17 inh: 0; NR3A LBD binder: -20; ADAM10 inh: 3; rCAG RNA binder: -1

Results for COc1cc(NC(=S)Nc2ccccn2)cc(OC)c1OC ?
proKLK7 act: -1; AHR act: 77*; ADAM17 inh: 0; NR3A LBD binder: 0; ADAM10 inh: -2; rCAG RNA binder: -4

Results for COc1ccc(C/C(C)=N\NC(=O)c2c[nH]c3ccccc23)cc1OC ?
proKLK7 act: 0; AHR act: 53*; ADAM17 inh: -2; NR3A LBD binder: 4; ADAM10 inh: 1; rCAG RNA binder: 2

How did O=C(N/N=C/c1ccc(-c2cccc(C(F)(F)F)c2)o1)c1ccccc1Br do in these assays?
proKLK7 act: 0; AHR act: -4; ADAM17 inh: 4; NR3A LBD binder: 15*; ADAM10 inh: 2; rCAG RNA binder: 2

How did Cc1[nH]nc2c1C(c1ccc(F)cc1)N(Cc1ccccc1)C2=O (configuration not stated) do in these assays?
proKLK7 act: 0; ADAM17 inh: 1; ADAM10 inh: 4; rCAG RNA binder: 2

Results for Cc1onc(-c2ccccc2)c1C(=O)NNC(=O)c1ccccc1O ?
proKLK7 act: 0; AHR act: 78*; ADAM17 inh: -5; NR3A LBD binder: -4; ADAM10 inh: -12; rCAG RNA binder: 2

From PubChem BioAssay
